From PubChem BioAssay (EPA / NIEHS) come the findings set out here.

Results filed as inconclusive are left out. The source made the active and inactive calls. Rule for the calls: active = hit-call score of the fitted dose curve at least 0.9, where 1 is the maximum; inconclusive = response in the unintended direction; inactive = score below 0.9.

Test [1] is described as follows: TOX21_p53_BLA_p2_viability: Viability Assessment in the Tox21 HCT-116 p53 Agonism Beta-lactamase Assay, Phase 2 (AID 2283591).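 Note: compound exposure lasted 16 h at 37 °C; actives lower the ATP signal meaning cytotoxicity.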 In a few lines:
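HCT116 p53-bla cells, 4000/well, dosed after 5 h plating (217-fold dilution of DMSO stocks) and incubated 16 h at 37C. Viability taken as cellular ATP by CellTiter-Glo luminescence after 30 min RT; signal loss marks cytotoxicity.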

Test [2] has as its target Cellular tumor antigen p53 (Homo sapiens) (UniProt P04637). The test is described as follows: TOX21_p53_BLA_p2_ratio: Tox21 HCT-116 p53 Agonism Beta-lactamase Assay, Ratio, Phase 2 (AID 2283592). Put shortly: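 Plated HCT116 p53-bla cells (4000/well) received compound after 5 h, then 16 h at 37C/5% CO2. CCF4-AM added, 2 h RT. Ratio of 460 to 530 nm emission taken as the p53 reporter signal.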

Test [3] in a line: TOX21_p53_BLA_p3_viability: Viability Assessment in the Tox21 HCT-116 p53 Agonism Beta-lactamase Assay, Phase 3 (AID 2283593).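 Note: cells exposed to compound for 16 h before reading.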 In a few lines:
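HCT116 cells, 4000/well, dosed 5 h after plating by pin transfer (217-fold dilution from DMSO stock) and incubated 16 h at 37C, 5% CO2. Viability read as ATP luminescence with CellTiter-Glo after 30 min at room temperature.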

Test [4] concerns the target Cellular tumor antigen p53 (Homo sapiens) (UniProt P04637). The test is described as follows: TOX21_p53_BLA_p3_ratio: Tox21 HCT-116 p53 Agonism Beta-lactamase Assay, Ratio, Phase 3 (AID 2283596). Put shortly: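 Cells were seeded at 4000/well, rested 5 h at 37C, then dosed with DMSO compound solutions (217-fold dilution) for 16 h. CCF4-AM substrate was loaded for 2 h at room temperature, and the 460/530 nm emission ratio was fitted for gain of signal versus DMSO.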

The target is the same in test [5]. The test is described as follows: TOX21_p53_BLA_p5_ratio: Tox21 HCT-116 p53 Agonism Beta-lactamase Assay, Ratio, Phase 5 (AID 2283599). In a few lines: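 HCT-116 p53-bla cells (4000/well) plated 5 h, dosed with compound (217-fold DMSO dilution) for 16 h at 37 C; CCF4-AM substrate 2 h at room temperature. Activity is the 460/530 nm emission ratio (405 nm excitation), fitted in gain-of-signal direction versus DMSO.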

Test [6] shares this target. The test is described as follows: TOX21_p53_BLA_p4_ratio: Tox21 HCT-116 p53 Agonism Beta-lactamase Assay, Ratio, Phase 4 (AID 2283601). In a few lines: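 HCT-116 p53 beta-lactamase reporter cells (4000/well) preincubated 5 h, then compound (217-fold dilution of DMSO stock) for 16 h at 37C. CCF4-AM substrate added 2 h at room temperature; 460/530 nm emission ratio fitted upward versus DMSO.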

A short description of test [7]: TOX21_p53_BLA_p5_viability: Viability Assessment in the Tox21 HCT-116 p53 Agonism Beta-lactamase Assay, Phase 5 (AID 2283600). In a few lines: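 Workflow: seed 4000 cells per well, wait 5 h, add compounds (DMSO, 217-fold dilution), incubate 16 h, load CCF4-AM 2 h, add CellTiter-Glo, read luminescence after 30 min.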
A short description of test [8]: CCTE_Deisenroth_AIME_96WELL_CTox_Active: Cytotoxicity Assessment (CTOX) in CCTE's 96-well Estrogen Receptor Transactivation Assay with AIME metabolic competence (metabolism positive), Deisenroth Lab (AID 2284028). Put shortly:
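Cytotoxicity in VM7Luc4E2 breast cells after 24 h exposure to medium from a 2 h metabolic pre-incubation with induced rat hepatic S9 in alginate microspheres; fluorescent live-cell protease readout, 10-point series 0.002–200 uM, n=4.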

Test [9] can be described thus: CCTE_Deisenroth_AIME_96WELL_CTox_Inactive: Cytotoxicity Assessment (CTOX) in CCTE's 96-well Estrogen Receptor Transactivation Assay without AIME metabolic competence (metabolism negative), Deisenroth Lab (AID 2284029). In a few lines:
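Metabolism-negative mode: alginate-water lids without rat S9, 2 h pre-incubation of 10-point series (0.002 - 200 uM). Conditioned medium on VM7Luc4E2 cells 24 h; loss of fluorescent live-cell protease signal marks cytotoxicity.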

The target of test [10] is Thyroid hormone receptor alpha (Rattus norvegicus) + Thyroid hormone receptor beta (Rattus norvegicus) (UniProt P18113+P63059). The test is described as follows: TOX21_TR_LUC_GH3_Antagonist_Followup: Tox21 GH3 Thyroid Hormone Receptor Antagonism Luciferase Follow-Up Assay (AID 2283942). In a few lines:
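Luminescence read-out (ONE-Glo, 30 min at room temperature) in GH3 reporter cells challenged with 1.0 nM T3 final. Compounds ran at 92 uM to 5nM over 15 concentrations for 24 h; DMSO served as negative control and baseline.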

A further test concerns the target THRA (gene 7067) (UniProt P10827). The test is described as follows: TOX21_TRA_COA_Antagonist_Followup_ratio: Tox21 Thyroid Hormone Receptor alpha Antagonism through Coactivator Recruitment Follow-Up Assay, Ratio (AID 2283953). Put shortly:
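GST-TRα LBD 2.5 nM, BSA 0.10%, + cpd; then FITC-SRC-2 peptide 200 nM + Tb-anti-GST Ab 2 nM. TR-FRET ratio 520/495 nm. Norm: DMSO = 0%, T3 = 100%.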

The next test deals with THRB (gene 7068) (UniProt P10828). The test is described as follows: TOX21_TRB_BLA_Antagonist_Followup_ratio: Tox21 Thyroid Hormone Receptor beta Antagonism Beta-lactamase (BLA) Follow-Up Assay, Ratio (AID 2283958). Put shortly:
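Beta-lactamase reporter ratio (460/530 nm, CCF4-AM substrate, 2 h room temperature) was read in TRb-bla HEK293T cells after 18 h compound treatment (11 concentrations, triplicate) at 37C in 2% charcoal-stripped FBS medium. Loss of signal fitted against DMSO.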

A short description of test [11]: TOX21_TR_RXR_BLA_Antagonist_Followup_viability: Viability Assessment in the Tox21 Thyroid Hormone Receptor beta Retinoid X Receptor alpha (RXRa) Antagonism Beta-lactamase (BLA) Follow-Up Assay (AID 2283979). In a few lines: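 RXRa-bla HEK293T cells (2,500/well, phenol red-free DMEM, 2% charcoal-stripped FBS) were attached 5 h, then exposed to compounds at 11 concentrations in triplicate for 16 h at 37C. Viability measured by CellTiter-Glo ATP luminescence, bidirectional fitting versus DMSO.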

Test [12] is described as follows: TOX21_p53_BLA_p4_viability: Viability Assessment in the Tox21 HCT-116 p53 Agonism Beta-lactamase Assay, Phase 4 (AID 2283597).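 Note: hits lower the luminescence signal meaning cytotoxicity.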 In a few lines:
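Readout: ATP luminescence (CellTiter-Glo), measured 30 min after reagent addition at RT. The reagent followed a 2 h CCF4-AM incubation, and the cells had been exposed to compound for 16 h at 37C.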

Chain of Cellular tumor antigen p53 (Homo sapiens) (P04637 whole entry, looked up): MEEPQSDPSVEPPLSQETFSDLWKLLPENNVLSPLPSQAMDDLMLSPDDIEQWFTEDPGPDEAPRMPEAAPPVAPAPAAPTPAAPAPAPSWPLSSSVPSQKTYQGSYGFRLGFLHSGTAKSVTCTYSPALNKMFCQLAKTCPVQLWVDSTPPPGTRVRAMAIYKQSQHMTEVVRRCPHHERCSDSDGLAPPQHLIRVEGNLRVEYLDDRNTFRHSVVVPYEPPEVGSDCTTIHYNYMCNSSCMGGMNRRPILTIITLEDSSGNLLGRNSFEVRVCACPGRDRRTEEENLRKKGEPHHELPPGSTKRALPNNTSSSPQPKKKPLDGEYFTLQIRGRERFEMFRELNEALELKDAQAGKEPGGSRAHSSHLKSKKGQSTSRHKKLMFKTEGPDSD
Chain of THRA (gene 7067) (P10827 whole entry, looked up, the tested form may be a part): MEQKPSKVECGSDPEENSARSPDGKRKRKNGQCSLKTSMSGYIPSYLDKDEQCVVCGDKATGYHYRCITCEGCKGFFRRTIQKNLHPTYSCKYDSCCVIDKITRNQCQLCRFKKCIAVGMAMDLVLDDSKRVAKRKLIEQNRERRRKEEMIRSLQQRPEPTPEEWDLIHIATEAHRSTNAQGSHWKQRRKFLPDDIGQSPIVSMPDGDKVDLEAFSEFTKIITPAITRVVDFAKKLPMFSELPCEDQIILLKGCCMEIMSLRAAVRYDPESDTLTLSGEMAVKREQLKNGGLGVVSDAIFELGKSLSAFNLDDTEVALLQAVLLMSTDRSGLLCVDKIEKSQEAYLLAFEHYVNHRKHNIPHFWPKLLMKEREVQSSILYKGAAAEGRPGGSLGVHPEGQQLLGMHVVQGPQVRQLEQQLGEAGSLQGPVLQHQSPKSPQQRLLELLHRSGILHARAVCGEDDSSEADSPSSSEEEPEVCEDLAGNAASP
Chain of THRB (gene 7068) (P10828 whole entry, looked up): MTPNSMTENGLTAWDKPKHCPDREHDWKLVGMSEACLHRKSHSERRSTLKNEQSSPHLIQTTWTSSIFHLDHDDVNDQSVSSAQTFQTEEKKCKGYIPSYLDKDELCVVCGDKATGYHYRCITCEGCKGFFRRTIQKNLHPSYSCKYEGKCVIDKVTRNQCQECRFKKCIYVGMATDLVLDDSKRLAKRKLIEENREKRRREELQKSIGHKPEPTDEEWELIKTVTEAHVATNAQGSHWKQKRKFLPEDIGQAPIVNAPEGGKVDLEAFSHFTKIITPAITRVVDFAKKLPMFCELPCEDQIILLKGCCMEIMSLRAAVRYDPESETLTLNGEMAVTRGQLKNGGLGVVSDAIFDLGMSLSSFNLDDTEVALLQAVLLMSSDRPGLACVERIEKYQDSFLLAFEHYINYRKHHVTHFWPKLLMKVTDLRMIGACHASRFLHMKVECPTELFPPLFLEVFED

Turning to `CO[C@@]1(NC(=O)CSCC#N)C(=O)N2C(C(=O)O)=C(CSc3nnnn3C)CS[C@@H]21`, the compound was called inactive in test [1], in test [2], in [3], in test [4], in test [5] and in test [6].
Take `CCC1(CO)COCOC1`: the outcome in [1], in [2], in test [3], in test [4], in test [5] and in [6] was inactive.
By AC50 is commonly meant the midpoint of the concentration-response curve, whichever way the signal moves. With `O=C=Nc1cccc(C(F)(F)F)c1`, the compound was classed as inactive in test [1], in test [3], in test [4], in [5] and in [6]. Further, in [2], the AC50 is 86.2 µM (active).
On to `C[C@H](NCCc1ccc(O)cc1)[C@H](O)c1ccc(O)cc1`, for which the call in [1], in test [2], in test [3], in test [4], in [5] and in test [6] was inactive.
Take `CC(=O)N[C@@H](CS)C(=O)O`: the compound was called inactive in [1], in test [2], in [3], in test [4], in test [5] and in test [6].
On to `OCC(CO)N[C@H]1C[C@](O)(CO)[C@@H](O)[C@H](O)[C@H]1O`, for which the compound was called inactive in test [1], in test [2], in test [3], in test [4] and in [7].
For the compound `CC(C)(c1ccccc1)c1ccccc1`, the compound was classed as inactive in test [1], in [2], in [3], in test [4], in test [5] and in test [6]. Further, the compound was called inactive in test [8] and in test [9].
For `CCN(CC)CCC(=O)N1c2ccccc2Sc2ccc(Cl)cc21`, the compound was classed as inactive in test [1], in test [2], in test [3], in test [4], in [5] and in [6].
With `CC(=O)Nc1ccn(C2COC(COC(=O)c3ccccc3)O2)c(=O)n1` (stereo not given), the compound was called inactive (in test [1]; in test [3]; in test [5]; in test [6]; in [10]; with THRA (gene 7067)). Also, the result (with THRB (gene 7068); in test [11]) was inactive. The results for the concentration at half-maximal activity (AC50) in [2] and in test [4] were 5.44 µM (active) and 11.7 µM (active), respectively.
As to `C[C@H](CN1CCCC1)C(=O)c1ccc(C(F)(F)F)cc1`, the call in test [1], in [2], in [3], in test [4] and in test [7] was inactive.
As to `Nc1c(Br)cc(Br)cc1CNC1CCC(O)CC1` (stereo not given), the result in test [1], in test [2], in [3], in [4], in test [5] and in [6] was inactive.
With `CC(=O)c1sc(C)nc1C`, the result in test [1], in [2], in [3], in test [4], in test [5] and in test [6] was inactive.
For `O=C(O)C=CC(=O)Nc1ccc(S(=O)(=O)Nc2nccs2)cc1`, the compound was classed as inactive in [1], in test [2], in test [3] and in test [12].
Consider `Cc1c(NC(C)C)c(=O)n(-c2ccccc2)n1C`, for which the result in test [1], in [2], in test [3], in test [4], in test [7] and in test [6] was inactive.
For `CC(O)[C@@H]1NC(=O)[C@H](Cc2ccccc2)NC(=O)[C@H](C(C)O)NC(=O)[C@H](CCCCN)NC(=O)[C@H](Cc2c[nH]c3ccccc23)NC(=O)[C@H](Cc2ccccc2)NC(=O)[C@H](Cc2ccccc2)NC(=O)[C@H](CC(N)=O)NC(=O)[C@H](CCCCN)NC(=O)[C@@H](NC(=O)CNC(=O)[C@H](C)N)CSSC[C@@H](C(=O)O)NC(=O)[C@H](CO)NC1=O` (stereo not given in full), the result in test [1], in [2], in test [3], in [4], in test [7] and in [6] was inactive.
As for `CCCCCCC(=O)O[C@H]1CC[C@H]2[C@@H]3CCc4cc(O)ccc4[C@H]3CC[C@]12C`, the compound was classed as inactive in test [1], in test [2], in test [3], in test [4], in [7] and in [6].
Consider `CCCC(CCC)C(N)=O`, for which the result in test [1], in test [2], in test [3], in test [4] and in test [6] was inactive.
`COc1cc(C)nc(-n2nc(C)cc2OC)n1`: the outcome in test [1], in test [2], in [3], in [4], in test [7] and in test [6] was inactive.
Turning to `C(=C/c1ccccc1)/c1ccccc1`, the compound was called inactive in [1], in [2], in test [3], in test [4] and in [7].
As to `CCCCC[C@H](O)/C=C/[C@H]1[C@H](O)CC(=O)[C@@H]1C/C=C\CCCC(=O)O`, the compound was classed as inactive in test [1], in [2], in test [3], in test [4], in test [7] and in test [6].
Take `COc1cc2c(cc1OC)CC(=O)N(CCCN(C)C[C@H]1Cc3cc(OC)c(OC)cc31)CC2`: the compound was classed as inactive in test [1], in test [2], in test [3], in [4], in test [7] and in test [6].
As to `Cc1ccccc1OCC(O)CO` (stereo not given), the outcome in test [1], in [2], in [3], in test [4], in test [7] and in test [6] was inactive.
Turning to `O=C(NC1CCN(CCc2c[nH]c3ccccc23)CC1)c1ccccc1`, the call in test [1], in test [2], in test [3], in test [4] and in [6] was inactive.
Consider `O=C(CCCCC(=O)Nc1c(I)cc(I)c(C(=O)O)c1I)Nc1c(I)cc(I)c(C(=O)O)c1I`, for which the compound was classed as inactive in test [1], in test [2], in test [3], in test [12] and in test [5].
For the compound `C1OCOCO1`, the compound was classed as inactive in test [1], in [2], in [3], in test [4], in [7] and in test [6].
Regarding `C=C(C)C(=O)OCCN(CC)CC`, the result in [1], in [2], in test [3], in test [12] and in [5] was inactive.
For the compound `O=C1C2CC3CC1CC(O)(C3)C2`, the outcome in [1], in test [2], in [3], in test [4] and in test [6] was inactive.
Turning to `NCCN1CCNC1=O`, the result in test [1], in test [2], in [3], in [4], in test [7] and in test [6] was inactive.
Regarding `O=C(CCN1CCN2CCCC2C1)N1c2ccccc2Sc2ccc(Cl)cc21` (stereo not given), the outcome in test [1], in test [2], in test [3] and in [12] was inactive.
`CCO`: the compound was called inactive in test [1], in test [2], in test [3], in test [4], in test [7] and in test [6].
As for `CCN(CC)CCNC(=O)c1cc(Cl)c(N)cc1OC`, the outcome in test [1], in test [2], in test [3], in test [4], in [7] and in [6] was inactive.
On to `C[C@H]1C[C@H]2[C@@H]3CCC4=CC(=O)C=C[C@]4(C)[C@H]3C(=O)C[C@]2(C)[C@@]1(O)C(=O)CO`, for which the compound was called inactive in test [1], in test [2], in test [3], in test [12] and in test [5].
